Experiments:
Test in all cases: log2 ratio of Biotin-Ahx-Ub-VS probe labelling (fragment/DMSO); higher = less target engagement (more negative = stronger competition), active = hit call of the paper (q ≤ 0.05, log2 ratio ≤ -1)
Conditions in all cases: compound concentration: 200 uM; treatment time: 3 h
USP34 = USP34 (UniProt Q70CQ2)
Procedure, shortened: (§1)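 HEK293T lysate, 495 µg per sample in Tris/CHAPS/IGEPAL buffer with protease inhibitors, was treated in triplicate with fragment at 200 µM or vehicle for 3 h and then with Biotin-Ahx-Ub-VS at 0.5 µM final for 1 h. Labelled DUBs were NeutrAvidin-enriched, digested with LysC and trypsin, and run by diaPASEF LC-MS/MS. Spectronaut label-free quantities were global-median-normalised, and values are average log2 fragment/vehicle ratios by unpaired t-test on proteins with ≥2 unique peptides.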

USP36 = target: T1, USP36 (UniProt Q9P275)
T1 sequence (whole entry): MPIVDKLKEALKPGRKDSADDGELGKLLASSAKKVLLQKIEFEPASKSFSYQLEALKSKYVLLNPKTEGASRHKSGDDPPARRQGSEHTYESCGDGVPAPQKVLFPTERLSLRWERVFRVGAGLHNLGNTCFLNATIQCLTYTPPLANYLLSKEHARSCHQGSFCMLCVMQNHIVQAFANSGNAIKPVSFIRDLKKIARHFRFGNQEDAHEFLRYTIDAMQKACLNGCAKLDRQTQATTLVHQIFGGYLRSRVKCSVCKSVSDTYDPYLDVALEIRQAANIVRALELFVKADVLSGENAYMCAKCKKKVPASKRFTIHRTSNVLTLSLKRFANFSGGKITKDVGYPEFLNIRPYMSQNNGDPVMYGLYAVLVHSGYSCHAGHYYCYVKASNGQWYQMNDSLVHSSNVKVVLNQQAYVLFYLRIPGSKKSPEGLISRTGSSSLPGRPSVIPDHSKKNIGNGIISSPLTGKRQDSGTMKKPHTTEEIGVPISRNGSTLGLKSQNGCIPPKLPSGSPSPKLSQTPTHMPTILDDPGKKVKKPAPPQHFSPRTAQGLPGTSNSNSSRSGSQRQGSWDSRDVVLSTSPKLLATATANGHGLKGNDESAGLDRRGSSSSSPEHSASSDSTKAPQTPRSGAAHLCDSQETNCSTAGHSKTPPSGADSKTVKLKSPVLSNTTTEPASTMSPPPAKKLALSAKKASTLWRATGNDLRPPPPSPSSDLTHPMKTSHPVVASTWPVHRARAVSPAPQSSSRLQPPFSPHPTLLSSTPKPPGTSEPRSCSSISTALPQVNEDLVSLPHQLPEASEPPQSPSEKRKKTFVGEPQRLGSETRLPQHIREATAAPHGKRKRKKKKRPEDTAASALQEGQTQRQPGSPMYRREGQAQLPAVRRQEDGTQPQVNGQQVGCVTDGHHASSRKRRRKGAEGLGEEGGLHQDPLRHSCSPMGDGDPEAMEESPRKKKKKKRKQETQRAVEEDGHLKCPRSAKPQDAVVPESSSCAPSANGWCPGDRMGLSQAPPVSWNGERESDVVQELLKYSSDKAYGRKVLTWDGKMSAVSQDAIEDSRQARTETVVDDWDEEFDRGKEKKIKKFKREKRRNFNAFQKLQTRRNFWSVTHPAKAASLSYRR
Procedure, shortened: as §1

USP38 = target: T2, USP38 (UniProt Q8NB14)
T2 sequence (whole entry): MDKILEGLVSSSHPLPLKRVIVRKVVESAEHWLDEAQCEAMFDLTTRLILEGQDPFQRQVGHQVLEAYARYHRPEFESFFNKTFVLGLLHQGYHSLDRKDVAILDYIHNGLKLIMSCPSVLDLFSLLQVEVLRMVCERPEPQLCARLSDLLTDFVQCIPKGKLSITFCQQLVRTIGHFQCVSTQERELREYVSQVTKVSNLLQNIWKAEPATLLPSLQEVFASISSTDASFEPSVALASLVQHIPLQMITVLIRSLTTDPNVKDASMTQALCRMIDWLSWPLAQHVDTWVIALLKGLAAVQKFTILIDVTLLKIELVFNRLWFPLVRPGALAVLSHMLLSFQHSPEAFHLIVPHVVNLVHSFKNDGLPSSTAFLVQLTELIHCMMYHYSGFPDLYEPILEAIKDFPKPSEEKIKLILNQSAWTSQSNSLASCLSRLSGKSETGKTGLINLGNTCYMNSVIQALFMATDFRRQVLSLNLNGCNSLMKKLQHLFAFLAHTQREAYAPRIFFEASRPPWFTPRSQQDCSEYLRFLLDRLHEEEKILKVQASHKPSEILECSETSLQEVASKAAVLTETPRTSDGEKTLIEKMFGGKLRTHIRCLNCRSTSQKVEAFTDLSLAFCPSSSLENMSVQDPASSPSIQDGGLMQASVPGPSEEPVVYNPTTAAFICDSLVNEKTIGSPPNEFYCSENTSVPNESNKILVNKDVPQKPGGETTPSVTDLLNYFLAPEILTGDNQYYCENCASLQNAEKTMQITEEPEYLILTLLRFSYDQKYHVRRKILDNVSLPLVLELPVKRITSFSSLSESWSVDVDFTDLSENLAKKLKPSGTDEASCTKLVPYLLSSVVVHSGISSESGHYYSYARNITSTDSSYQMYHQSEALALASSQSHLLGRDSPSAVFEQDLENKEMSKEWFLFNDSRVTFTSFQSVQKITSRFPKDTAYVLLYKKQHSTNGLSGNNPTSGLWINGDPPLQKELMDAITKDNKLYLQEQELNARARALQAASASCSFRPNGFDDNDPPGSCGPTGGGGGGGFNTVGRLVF
Procedure, shortened: as §1

USP39 = target: T3, USP39 (UniProt Q53GS9)
T3 sequence (whole entry): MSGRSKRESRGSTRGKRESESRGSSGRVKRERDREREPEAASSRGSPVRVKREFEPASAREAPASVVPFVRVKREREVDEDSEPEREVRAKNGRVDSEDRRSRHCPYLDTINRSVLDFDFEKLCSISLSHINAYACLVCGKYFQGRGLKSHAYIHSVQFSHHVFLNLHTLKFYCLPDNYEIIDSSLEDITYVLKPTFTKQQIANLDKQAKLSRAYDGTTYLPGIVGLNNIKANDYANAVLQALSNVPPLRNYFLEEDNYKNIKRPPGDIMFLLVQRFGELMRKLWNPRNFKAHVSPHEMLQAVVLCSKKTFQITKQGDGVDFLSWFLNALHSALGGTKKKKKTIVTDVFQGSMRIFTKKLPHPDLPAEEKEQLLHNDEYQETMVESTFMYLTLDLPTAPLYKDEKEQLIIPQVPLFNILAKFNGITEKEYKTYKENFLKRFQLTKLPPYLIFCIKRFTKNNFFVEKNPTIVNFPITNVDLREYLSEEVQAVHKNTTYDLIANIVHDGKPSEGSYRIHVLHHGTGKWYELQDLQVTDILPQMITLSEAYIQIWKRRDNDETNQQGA
Procedure, shortened: as §1

USP4 = target: T4, USP4 (UniProt Q13107)
T4 sequence (whole entry): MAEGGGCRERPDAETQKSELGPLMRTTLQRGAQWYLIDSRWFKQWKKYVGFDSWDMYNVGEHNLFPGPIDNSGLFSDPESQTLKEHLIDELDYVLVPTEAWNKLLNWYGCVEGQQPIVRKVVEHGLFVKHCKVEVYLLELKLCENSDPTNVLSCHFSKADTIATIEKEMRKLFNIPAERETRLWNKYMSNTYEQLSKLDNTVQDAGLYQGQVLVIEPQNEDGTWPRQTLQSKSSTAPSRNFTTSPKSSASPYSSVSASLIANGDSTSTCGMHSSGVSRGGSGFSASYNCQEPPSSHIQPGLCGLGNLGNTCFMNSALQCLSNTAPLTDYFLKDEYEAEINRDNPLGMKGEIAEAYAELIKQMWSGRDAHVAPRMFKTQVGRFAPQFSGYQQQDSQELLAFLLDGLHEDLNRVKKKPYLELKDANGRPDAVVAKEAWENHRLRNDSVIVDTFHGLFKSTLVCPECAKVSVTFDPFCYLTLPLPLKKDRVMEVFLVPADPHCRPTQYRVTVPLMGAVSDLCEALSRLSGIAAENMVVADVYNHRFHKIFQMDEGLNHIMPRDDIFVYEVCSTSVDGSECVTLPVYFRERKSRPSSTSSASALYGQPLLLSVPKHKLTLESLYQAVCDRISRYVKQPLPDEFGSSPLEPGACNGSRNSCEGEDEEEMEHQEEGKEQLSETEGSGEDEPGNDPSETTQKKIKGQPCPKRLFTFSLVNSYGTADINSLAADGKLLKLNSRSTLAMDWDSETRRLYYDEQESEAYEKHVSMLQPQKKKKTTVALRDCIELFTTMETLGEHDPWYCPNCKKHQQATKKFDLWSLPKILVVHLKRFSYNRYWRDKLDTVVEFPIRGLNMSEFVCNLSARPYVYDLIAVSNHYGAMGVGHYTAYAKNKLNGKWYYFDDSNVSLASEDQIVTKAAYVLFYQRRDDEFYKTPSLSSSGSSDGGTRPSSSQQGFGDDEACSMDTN
Procedure, shortened: as §1

Measured: log2 ratio of Biotin-Ahx-Ub-VS probe labelling

Chain of USP34 (Q70CQ2 whole entry, the tested form may be a part): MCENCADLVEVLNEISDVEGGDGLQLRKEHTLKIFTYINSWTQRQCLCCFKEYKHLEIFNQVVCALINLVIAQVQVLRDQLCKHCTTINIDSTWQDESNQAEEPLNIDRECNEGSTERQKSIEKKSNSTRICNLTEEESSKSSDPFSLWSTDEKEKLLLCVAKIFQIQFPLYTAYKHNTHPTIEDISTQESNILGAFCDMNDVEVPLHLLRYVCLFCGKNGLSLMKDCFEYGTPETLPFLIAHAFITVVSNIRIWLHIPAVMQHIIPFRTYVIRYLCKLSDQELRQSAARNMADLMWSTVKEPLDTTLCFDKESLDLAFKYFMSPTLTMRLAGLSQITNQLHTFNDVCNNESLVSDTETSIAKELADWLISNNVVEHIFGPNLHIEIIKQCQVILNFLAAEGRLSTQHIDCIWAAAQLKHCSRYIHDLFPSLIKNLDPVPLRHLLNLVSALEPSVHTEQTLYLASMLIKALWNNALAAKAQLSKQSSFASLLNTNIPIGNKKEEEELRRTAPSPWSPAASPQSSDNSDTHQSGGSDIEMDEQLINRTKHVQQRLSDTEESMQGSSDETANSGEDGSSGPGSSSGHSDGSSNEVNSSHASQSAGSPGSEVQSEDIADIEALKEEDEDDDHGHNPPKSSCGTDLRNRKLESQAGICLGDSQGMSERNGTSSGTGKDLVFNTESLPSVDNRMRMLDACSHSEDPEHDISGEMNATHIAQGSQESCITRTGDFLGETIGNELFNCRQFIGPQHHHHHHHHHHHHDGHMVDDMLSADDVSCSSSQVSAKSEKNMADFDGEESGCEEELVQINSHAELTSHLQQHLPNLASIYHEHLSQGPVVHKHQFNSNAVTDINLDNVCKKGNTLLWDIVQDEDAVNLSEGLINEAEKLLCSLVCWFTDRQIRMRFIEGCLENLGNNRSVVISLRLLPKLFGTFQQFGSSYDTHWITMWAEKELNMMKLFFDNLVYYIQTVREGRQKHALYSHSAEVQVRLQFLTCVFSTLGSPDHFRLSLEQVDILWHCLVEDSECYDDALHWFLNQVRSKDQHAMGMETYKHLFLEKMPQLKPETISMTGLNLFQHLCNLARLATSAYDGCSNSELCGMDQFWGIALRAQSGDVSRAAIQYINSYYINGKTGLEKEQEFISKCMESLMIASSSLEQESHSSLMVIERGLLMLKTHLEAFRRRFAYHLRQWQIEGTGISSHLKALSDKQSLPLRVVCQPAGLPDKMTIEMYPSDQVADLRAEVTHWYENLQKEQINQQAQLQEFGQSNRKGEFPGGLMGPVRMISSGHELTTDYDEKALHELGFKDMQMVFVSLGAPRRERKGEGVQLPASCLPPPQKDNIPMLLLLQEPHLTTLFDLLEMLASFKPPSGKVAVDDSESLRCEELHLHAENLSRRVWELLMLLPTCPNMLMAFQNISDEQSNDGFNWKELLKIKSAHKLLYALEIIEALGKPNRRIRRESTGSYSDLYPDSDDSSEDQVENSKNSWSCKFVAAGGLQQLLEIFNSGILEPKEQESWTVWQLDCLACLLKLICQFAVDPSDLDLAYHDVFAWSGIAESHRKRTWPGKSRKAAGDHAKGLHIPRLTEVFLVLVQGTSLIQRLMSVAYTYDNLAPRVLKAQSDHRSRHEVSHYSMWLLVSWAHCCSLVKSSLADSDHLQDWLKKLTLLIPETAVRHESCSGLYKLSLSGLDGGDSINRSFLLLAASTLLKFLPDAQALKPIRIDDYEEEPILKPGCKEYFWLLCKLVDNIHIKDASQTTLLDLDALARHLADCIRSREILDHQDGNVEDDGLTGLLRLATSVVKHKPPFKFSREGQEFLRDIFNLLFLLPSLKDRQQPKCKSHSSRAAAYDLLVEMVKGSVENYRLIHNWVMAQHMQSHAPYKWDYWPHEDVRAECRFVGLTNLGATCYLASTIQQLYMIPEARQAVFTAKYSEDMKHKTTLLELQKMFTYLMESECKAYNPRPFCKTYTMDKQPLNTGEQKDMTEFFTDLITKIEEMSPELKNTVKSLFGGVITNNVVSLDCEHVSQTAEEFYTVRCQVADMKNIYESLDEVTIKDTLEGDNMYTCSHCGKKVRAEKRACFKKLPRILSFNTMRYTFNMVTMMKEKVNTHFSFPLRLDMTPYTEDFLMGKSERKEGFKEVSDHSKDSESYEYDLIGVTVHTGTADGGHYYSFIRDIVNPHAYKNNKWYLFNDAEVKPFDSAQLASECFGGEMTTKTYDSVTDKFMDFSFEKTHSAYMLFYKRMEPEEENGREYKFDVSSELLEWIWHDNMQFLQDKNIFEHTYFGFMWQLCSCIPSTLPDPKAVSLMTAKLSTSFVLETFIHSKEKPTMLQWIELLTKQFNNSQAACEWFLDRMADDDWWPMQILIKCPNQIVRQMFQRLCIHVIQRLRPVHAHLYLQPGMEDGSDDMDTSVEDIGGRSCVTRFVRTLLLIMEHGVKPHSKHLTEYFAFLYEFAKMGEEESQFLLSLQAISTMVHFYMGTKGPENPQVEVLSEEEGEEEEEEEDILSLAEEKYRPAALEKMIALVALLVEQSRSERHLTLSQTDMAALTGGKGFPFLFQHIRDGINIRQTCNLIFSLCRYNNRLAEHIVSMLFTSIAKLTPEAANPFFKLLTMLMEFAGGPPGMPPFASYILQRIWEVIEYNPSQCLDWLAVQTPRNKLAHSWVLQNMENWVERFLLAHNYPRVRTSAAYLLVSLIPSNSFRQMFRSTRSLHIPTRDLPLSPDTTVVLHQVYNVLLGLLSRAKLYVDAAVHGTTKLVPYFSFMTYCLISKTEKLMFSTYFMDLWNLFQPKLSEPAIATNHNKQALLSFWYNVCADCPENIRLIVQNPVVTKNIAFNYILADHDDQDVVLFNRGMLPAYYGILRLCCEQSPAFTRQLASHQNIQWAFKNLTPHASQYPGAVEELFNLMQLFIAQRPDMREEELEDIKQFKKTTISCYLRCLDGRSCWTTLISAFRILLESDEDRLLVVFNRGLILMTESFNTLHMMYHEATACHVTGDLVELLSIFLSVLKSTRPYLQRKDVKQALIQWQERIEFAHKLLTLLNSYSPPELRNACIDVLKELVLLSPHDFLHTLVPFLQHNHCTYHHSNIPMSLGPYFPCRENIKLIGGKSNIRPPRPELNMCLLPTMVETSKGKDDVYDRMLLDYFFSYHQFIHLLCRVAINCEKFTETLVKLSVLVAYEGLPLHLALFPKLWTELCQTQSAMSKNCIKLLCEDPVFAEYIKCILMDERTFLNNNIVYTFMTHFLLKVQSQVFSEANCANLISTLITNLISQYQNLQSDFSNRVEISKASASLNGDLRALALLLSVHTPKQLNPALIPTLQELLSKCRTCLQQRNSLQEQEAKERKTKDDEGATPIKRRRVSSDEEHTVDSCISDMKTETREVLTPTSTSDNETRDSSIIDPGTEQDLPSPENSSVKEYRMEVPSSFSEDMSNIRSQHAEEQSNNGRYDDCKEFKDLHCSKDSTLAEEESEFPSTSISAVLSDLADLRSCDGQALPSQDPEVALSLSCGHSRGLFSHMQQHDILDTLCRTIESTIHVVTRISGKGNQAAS

O=C(CCl)N1CCOC(c2cccc(F)c2)C1 (stereo not given)
inactive: USP34 -0.575 | USP36 -0.337 | USP38 -0.131 | USP39 -0.0268 | USP4 -0.344

Reference: the supplement of paper PMC11732987, “Enantioselective OTUD7B fragment discovery through chemoproteomics screening and high-throughput optimisation” (Communications Chemistry, 2025)
